Experimental findings from PubChem BioAssay are described below.

The source made the active and inactive calls. Unless noted, no rule for the calls is given here.

The nature of assay [1]: HepG2 liver cancer cell viability effects, profiling panel, resazurin fluorescence, 24 h, PK04 Diversity Set (AID 1172). As to conditions: higher = more signal.
A short description of assay [2]: basal S. cerevisiae growth modulation, no modifier, primary screen, OD600, strain BY4716, 24 h, basal condition (AID 1173). As to conditions: OD600, 24 h; higher = more signal, called active from +8 up or from −8 down unless noted.
Assay [3] can be described thus: MM1S myeloma cell viability, profiling panel, resazurin fluorescence, basal, 24 h, PK04 Diversity Set (AID 1174).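 Also: MM1S multiple myeloma cell line.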 As to conditions: higher = more signal, called active from +8 up or from −8 down unless noted.
Assay [4] concerns the target Dihydroorotate dehydrogenase (quinone), mitochondrial (Plasmodium falciparum (isolate 3D7)) (UniProt Q08210). Description: PfDHODH enzyme inhibitors, primary screen, biochemical, C-terminal His tag, absorbance 600 nm (AID 1175).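 Also: recombinant parasite enzyme with a five histidine tag at its C terminus.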 As to conditions: DCIP absorbance 600 nm; higher = more signal, called active from +8 up or from −8 down unless noted.
Assay [5] is described as follows: P. aeruginosa biofilm formation inhibitors, primary screen, strain PAO1, LB-PBS medium, absorbance 600 nm (AID 1176). The note with it: P. aeruginosa PAO1 growth/biofilm, A600, 12 h; higher = more signal.
Assay [6] can be described thus: S. cerevisiae RM11-1a growth modifiers, primary screen, strain RM11-1a, OD600, basal, 24 h (AID 1177).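 Also: cultures grown under basal conditions with no added stressor.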 As to conditions: OD600, 24 h; higher = more signal, called active from +8 up or from −8 down unless noted.
Assay [7] can be described thus: E. coli acrAB mutant growth effects, primary screen, E. coli filamentation inducers, strain DRC39, OD650, 24 h (AID 1178).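 Also: growth measured as culture turbidity by optical density at 650 nm.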 The note with it: higher = more signal, called active from +8 up or from −8 down unless noted.
Assay [8] in a line: E. coli acrAB mutant growth effects, primary screen, E. coli filamentation inducers, strain DRC39, OD650, 48 h (AID 1179).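 Also: screen aims at cell division blockers that make cells filament.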 The note with it: E. coli DRC39 delta-acrAB growth, higher = more signal, called active from +8 up or from −8 down unless noted.
The nature of assay [9]: RPMI8226 myeloma cell viability, profiling panel, resazurin fluorescence, basal, 24 h, PK04 Diversity Set (AID 1180).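 Also: RPMI8826 multiple myeloma cell line at 5000 cells per well.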 As to conditions: higher = more signal; RPMI8226 viability, resazurin fluorescence, 24 h unless noted.
For assay [10], the target named is E3 ubiquitin-protein ligase XIAP (Homo sapiens) (UniProt P98170). Description: XIAP binders, primary screen, biophysical, small-molecule microarray, fluorescence 635 nm (AID 1181).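 Also: score merges 667 nm emission and signal to noise over triplicate slides.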 As to conditions: small-molecule microarray binding, higher = more signal.
E3 ubiquitin-protein ligase XIAP (Homo sapiens), sequence (P98170 whole entry, looked up): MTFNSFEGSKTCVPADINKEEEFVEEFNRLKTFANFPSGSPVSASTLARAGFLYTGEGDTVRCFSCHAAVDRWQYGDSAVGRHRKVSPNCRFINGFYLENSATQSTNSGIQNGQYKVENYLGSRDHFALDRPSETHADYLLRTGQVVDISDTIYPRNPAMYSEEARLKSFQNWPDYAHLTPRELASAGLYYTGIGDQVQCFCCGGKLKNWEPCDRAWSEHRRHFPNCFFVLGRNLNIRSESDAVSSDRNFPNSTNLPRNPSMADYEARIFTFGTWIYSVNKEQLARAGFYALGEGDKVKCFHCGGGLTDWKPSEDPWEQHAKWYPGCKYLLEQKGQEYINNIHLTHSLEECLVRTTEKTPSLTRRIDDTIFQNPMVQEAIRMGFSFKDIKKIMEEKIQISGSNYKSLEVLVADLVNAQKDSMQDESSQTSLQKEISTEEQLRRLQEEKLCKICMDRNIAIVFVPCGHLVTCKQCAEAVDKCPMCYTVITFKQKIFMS
Assay [11] has as its system XIP peptide (Xip251-270) binding. Description: small-molecule binders of XIP peptide, primary screen, biochemical, small-molecule microarray, fluorescence 635/667 nm, 0.1 µg/mL protein (AID 1182). The note with it: fluorescent protein binding, 635 nm; higher = more signal, called active from +8 up or from −8 down unless noted.
In assay [12] the test system is XIP peptide (Xip251-270). Description: small-molecule binders of XIP peptide, primary screen, biochemical, small-molecule microarray, fluorescence 635/667 nm, 0.5 µg/mL protein (AID 1183). As to conditions: small-molecule microarray binding, fluorescence 635 nm; higher = more signal.
Assay [13] is described as follows: Plasmodium falciparum growth inhibition, primary screen, strain 3D7, DAPI fluorescence, 100 nL (AID 1184).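 Also: parasites grown inside human red blood cells in medium with human serum.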 The note with it: P. falciparum 3D7 growth, 3 d, higher = more signal.
Assay [14] deals with Homeobox protein Hox-A13 (Mus musculus) (UniProt Q62424). Description: inhibitors of HoxA13-DNA binding, primary screen, biochemical, fluorescence polarization, labeled oligonucleotide (AID 1185). The note with it: 15 min; higher = more signal, called active from +8 up or from −8 down unless noted.
Homeobox protein Hox-A13 (Mus musculus), sequence (Q62424 whole entry, looked up): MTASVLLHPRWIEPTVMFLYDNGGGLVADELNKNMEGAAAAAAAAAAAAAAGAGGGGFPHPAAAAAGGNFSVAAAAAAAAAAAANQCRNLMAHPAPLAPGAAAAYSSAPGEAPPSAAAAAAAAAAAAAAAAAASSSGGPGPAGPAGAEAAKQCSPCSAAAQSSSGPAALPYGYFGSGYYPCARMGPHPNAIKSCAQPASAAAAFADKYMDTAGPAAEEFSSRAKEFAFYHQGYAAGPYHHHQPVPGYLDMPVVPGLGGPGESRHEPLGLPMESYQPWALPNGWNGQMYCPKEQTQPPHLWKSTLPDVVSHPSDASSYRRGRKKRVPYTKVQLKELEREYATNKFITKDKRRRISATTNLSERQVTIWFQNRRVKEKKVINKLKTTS
A short description of assay [15]: inhibitors of hydroxyurea-induced Chk1 phosphorylation, primary screen, imaging, HeLa, phospho-Chk1 antibody, percent positive cells (AID 1186). As to conditions: hydroxyurea-induced phospho-Chk1 immunofluorescence imaging, higher = more signal.
A short description of assay [16]: inhibitors of hydroxyurea-induced Chk1 phosphorylation, primary screen, imaging, HeLa, phospho-Chk1 nuclear intensity (AID 1187). The note with it: hydroxyurea-induced phospho-Chk1 immunofluorescence imaging, higher = more signal.

Dihydroorotate dehydrogenase (quinone), mitochondrial (Plasmodium falciparum (isolate 3D7)), sequence (Q08210 whole entry, looked up): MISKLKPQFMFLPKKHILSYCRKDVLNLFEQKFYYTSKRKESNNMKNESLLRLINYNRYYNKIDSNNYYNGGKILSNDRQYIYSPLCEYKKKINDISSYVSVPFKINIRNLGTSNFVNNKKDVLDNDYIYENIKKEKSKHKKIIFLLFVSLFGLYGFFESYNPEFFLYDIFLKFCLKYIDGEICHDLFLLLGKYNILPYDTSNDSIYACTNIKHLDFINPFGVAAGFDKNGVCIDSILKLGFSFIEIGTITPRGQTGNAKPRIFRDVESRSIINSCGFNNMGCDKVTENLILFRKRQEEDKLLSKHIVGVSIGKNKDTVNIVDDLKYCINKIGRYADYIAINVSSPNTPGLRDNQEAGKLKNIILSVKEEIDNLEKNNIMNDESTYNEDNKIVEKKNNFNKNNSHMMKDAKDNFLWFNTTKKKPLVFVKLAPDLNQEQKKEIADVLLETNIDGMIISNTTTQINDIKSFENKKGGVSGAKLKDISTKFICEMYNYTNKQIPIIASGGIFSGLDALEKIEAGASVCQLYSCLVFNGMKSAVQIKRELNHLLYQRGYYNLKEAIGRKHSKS

`CCCc1cc2c(n1Cc1cccc(Cl)c1)C(C)C1CN(C(=O)c3ccccc3)C(C)(C(=O)OC)C21` (stereo unspecified): the z-score in [1] is -1.04; in assay [2], 0.773 (inactive); in assay [3], -1.7 (inactive); in assay [5], 0.619 (inactive); in [6] it was 0.616 (inactive); in [7], -0.423 (inactive). Besides, the z-score is -0.0676 (inactive) in assay [8]; -1.56 in assay [9]; -0.413 in assay [13]; -5.79 (inactive) in assay [14]; 0.251 (inactive) in [15]; 0.861 (inactive) in [16]. The composite z-score in [4] is -0.403 (inactive); in [10] it was 0.621; in assay [11] it was 1.12 (inactive); in assay [12], -0.589.
As for `COC(=O)[C@@]1(Cc2ccc(F)cc2)[C@H]2c3cc(C(=O)N(C)C)[nH]c3C[C@H]2CN1C(=O)c1ccccc1`, the z-score was -1.3 in [1]; 1.11 [setting not given] (inactive) in [2]; -0.811 [setting not given] (inactive) in [3]; 0.191 (inactive) in assay [5]; 1.09 [setting not given] (inactive) in assay [6]; -0.119 [setting not given] (inactive) in assay [7]. Also, the z-score was 0.169 [E. coli growth] (inactive) in [8]; -0.487 [setting not given] in assay [9]; 0.412 in assay [13]; -4.26 [setting not given] (inactive) in assay [14]; 1.11 (inactive) in assay [15]; 0.831 (inactive) in assay [16]. The composite z-score in assay [4] was 0.25 [setting not given] (inactive); in assay [10] it was 0.0546; in assay [11], 0.614 [setting not given] (inactive); in [12], 0.17.
Turning to `CCCc1cc2c(n1Cc1ccc(C)cc1)C(C)C1CN(C(=O)c3ccccc3)C(C)(C(=O)OC)C21` (stereo unspecified), the z-score in assay [1] is -0.492; in [2] it was -0.283 (inactive); in [3], -1.04 (inactive); in assay [5] it was 0.355 (inactive); in [6], -0.654 (inactive); in [7], 0.103 (inactive). Further, the z-score is 0.357 (inactive) in assay [8]; -1.11 in [9]; -0.0901 in assay [13]; -2.8 (inactive) in assay [14]; -0.364 (inactive) in [15]; 0.0089 (inactive) in assay [16]. For the same molecule, the composite z-score was -1.07 (inactive) in assay [4], 0.174 in assay [10], 0.707 (inactive) in assay [11] and 0.73 in assay [12].
As to `c1ccc(-c2cc3c(nc2-c2ccccc2)CCNC3)cc1`, the z-score in assay [1] was 0.469; in assay [2] it was -0.0743 (inactive); in [3], 0.526 (inactive); in [5], -0.0933 (inactive); in assay [6], 1.36 (inactive); in assay [7], 0.306 (inactive). Moreover, the z-score was -0.29 (inactive) in assay [8], 0.938 in assay [9], -0.295 in assay [13] and -0.372 (inactive) in [14]. The composite z-score in assay [4] is 1.07 (inactive); in assay [10], -0.0344; in assay [11], 0.236 (inactive); in assay [12], 0.0762.
For the molecule `COC(=O)[C@@]1(Cc2ccccc2)[C@H]2c3cc(C(=O)N(C)C)n(C)c3C[C@H]2CN1C(=O)c1ccccc1`, the z-score is -0.0935 in [1]; 0.658 (inactive) in [2]; -0.923 (inactive) in assay [3]; -0.222 (inactive) in [5]; 0.299 (inactive) in [6]; 0.0242 (inactive) in assay [7]. The z-score in assay [8] was 0.0618 (inactive); in assay [9], -0.0721; in [13] it was -0.731; in assay [14], -6.38 (inactive); in assay [15], -0.344 (inactive); in assay [16], -0.428 (inactive). Moreover, the composite z-score in [4] was -0.105 (inactive); in [10], 0.071; in assay [11] it was 0.0028 (inactive); in [12] it was -0.0822.
For `CCCc1cc2c(n1CCO)C(C)C1CN(C(=O)c3ccccc3)C(C)(C(=O)OC)C21` (stereo unspecified), the z-score in assay [1] is -1.6; in [2], 0.262 (inactive); in [3] it was -1.68 (inactive); in assay [5], -0.0703 (inactive); in [6], 0.168 (inactive); in [7] it was -0.681 (inactive). Moreover, the z-score in assay [8] was -0.127 (inactive); in assay [9], -1.85; in assay [13] it was 0.119; in assay [14] it was -4.02 (inactive); in assay [15], 1.28 (inactive); in [16] it was 1.1 (inactive). In addition, the composite z-score is -0.349 (inactive) in [4], 0.612 in assay [10], 0.26 (inactive) in assay [11] and 0.719 in assay [12].
Consider `COC(=O)C1(C)C=C2C(=C(C)C(=O)C2C)CN1` (stereo unspecified), for which the z-score in assay [1] was -1.13; in [2] it was 2.09 (inactive); in assay [3] it was -2.31 (inactive); in [5], 1.53 (inactive); in assay [6], 1.17 (inactive); in assay [7], -0.608 (inactive). Moreover, the z-score is -1.64 (inactive) in assay [8]; -1.24 in assay [9]; -1.06 in [13]; -3.26 (inactive) in [14]; 0.414 (inactive) in assay [15]; 0.354 (inactive) in assay [16]. Besides, the composite z-score is -0.809 (inactive) in assay [4], 0.226 in [10], -0.309 (inactive) in [11] and -0.628 in [12].
For `OCc1ccc(C2=CC(C3CC3)N(Cc3sc4ccccc4c3Cl)CC2)cc1` (stereo unspecified), the z-score was -0.0351 in [1]; -4.2 (inactive) in assay [2]; -1.43 (inactive) in [3]; -0.411 (inactive) in assay [5]; 1.76 (inactive) in [6]; -1.71 (inactive) in assay [7]. Further, the z-score in assay [8] was -1.33 (inactive); in assay [9] it was -1.37; in [13], -3.04; in assay [14], 3.12 (inactive); in assay [15] it was -0.6 (inactive); in assay [16], -0.744 (inactive). Besides, the composite z-score in assay [4] is -1.3 (inactive); in assay [10], 0.539; in [11], 1.51 (inactive); in [12] it was 0.625.
